Measured values: PubChem BioAssay AID1159580 (chemical genetic matrix, 2015)
Several values for one entry are separate records, joined by “and”; a condition that tells them apart may be missing. Equal entries are not always repeated. The whole screen tested about 5,500 compounds, of which about 2,000 (36%) were called active. Roughly 18% stayed inconclusive and do not appear here. This is one part of the list. Unmarked numbers belong to inactive results. No stated cut-off is given here; in the data, active means normalized growth mostly below about 0.91 (no sharp cut-off); inconclusive means no clear call, values can overlap the other calls; inactive means mostly above about 0.92.

Experiment: chemical genetic growth profiling, strain panel (AID 1159580);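 further: tested at 20 µM; growth read once vehicle control cultures reached saturation at 30 °C; 1 = growth at the plate median or of vehicle wells; lower values mean less growth of the strain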
Conditions: S. cerevisiae deletion strains, growth OD

SMILES: C[C@]12CCC3c4ccc(O)cc4CCC3C1CCC2=O (stereo partly drawn)
- normalized growth (locus YAL013W, strain DEP1, hits give low values): 0.968
- normalized growth (locus YAL021C, strain ccr4, hits give low values): 1
- normalized growth (locus YAL026C, strain drs2, hits give low values): 0.993
- normalized growth (locus YAL030W, strain snc1, hits give low values): 1.01
- normalized growth (locus YBL061C, strain skt5, hits give low values): 0.999
- normalized growth (locus YBR009C, strain hhf1, hits give low values): 0.953
- normalized growth (locus YBR021W, strain FUR4, hits give low values): 0.875
- normalized growth (locus YBR023C, strain chs3, hits give low values): 1.01
- normalized growth (locus YBR171W, strain sec66, hits give low values): 0.992
- normalized growth (locus YBR229C, strain ROT2, hits give low values): 0.96
- normalized growth (locus YBR231C, strain swc5, hits give low values): 0.975
- normalized growth (locus YBR279W, strain paf1, hits give low values): 0.988
- normalized growth (locus YCL011C, strain gbp2, hits give low values): 1.01
- normalized growth (locus YCL016C, strain dcc1, hits give low values): 1.01
- normalized growth (locus YCL029C, strain bik1, hits give low values): 0.952
- normalized growth (locus YCL061C, strain MRC1, hits give low values): 1.01
- normalized growth (locus YCL069W, strain vba3, hits give low values): 1
- normalized growth (locus YCR088W, strain abp1, hits give low values): 1.01
- normalized growth (locus YDL005C, strain med2, hits give low values): 1.02
- normalized growth (locus YDL035C, strain GPR1, hits give low values): 0.87
- normalized growth (locus YDL040C, strain nat1, hits give low values): 1.01
- normalized growth (locus YDL074C, strain BRE1, hits give low values): 0.766 (active)
- normalized growth (locus YDL101C, strain DUN1, hits give low values): 0.987
- normalized growth (locus YDL134C, strain PPH21, hits give low values): 0.901
- normalized growth (locus YDL185W, strain tfp1, hits give low values): 0.96
- normalized growth (locus YDL192W, strain arf1, hits give low values): 0.98
- normalized growth (locus YDR001C, strain nth1, hits give low values): 1.02
- normalized growth (locus YDR069C, strain doa4, hits give low values): 0.993
- normalized growth (locus YDR101C, strain arx1, hits give low values): 0.923
- normalized growth (locus YDR137W, strain rgp1, hits give low values): 0.682 (active)
- normalized growth (locus YDR159W, strain sac3, hits give low values): 0.959
- normalized growth (locus YDR162C, strain NBP2, hits give low values): 0.761 (active)
- normalized growth (locus YDR195W, strain ref2): 1.26 [resistant] (active)
- normalized growth (locus YDR297W, strain sur2, hits give low values): 1.01
- normalized growth (locus YDR318W, strain mcm21, hits give low values): 0.967
- normalized growth (locus YDR334W, strain swr1, hits give low values): 1.02
- normalized growth (locus YDR335W, strain msn5, hits give low values): 0.998
- normalized growth (locus YDR388W, hits give low values): 0.987
- normalized growth (locus YDR392W, strain spt3, hits give low values): 0.625 (active)
- normalized growth (locus YDR502C, strain sam2, hits give low values): 0.939
- normalized growth (locus YEL003W, strain gim4, hits give low values): 0.942
- normalized growth (locus YEL037C, strain rad23, hits give low values): 1.01
- normalized growth (locus YEL061C, strain CIN8 (second series), hits give low values): 1
- normalized growth (locus YEL061C, strain CIN8, hits give low values): 0.997
- normalized growth (locus YER015W, strain faa2, hits give low values): 1.01
- normalized growth (locus YER016W, strain bim1, hits give low values): 0.978
- normalized growth (locus YER110C, hits give low values): 0.985
- normalized growth (locus YER111C, strain swi4, hits give low values): 1.02
- normalized growth (locus YER155C, strain BEM2 (second series), hits give low values): 0.905
- normalized growth (locus YER155C, strain BEM2, hits give low values): 1
- normalized growth (locus YER167W, strain BCK2, hits give low values): 1.03
- normalized growth (locus YFR010W, strain ubp6, hits give low values): 1
- normalized growth (locus YGL078C, strain dbp3, hits give low values): 0.969
- normalized growth (locus YGL086W, strain mad1, hits give low values): 0.959
- normalized growth (locus YGL167C, strain pmr1, hits give low values): 1.03
- normalized growth (locus YGL173C, strain kem1, hits give low values): 0.963
- normalized growth (locus YGL227W, strain vid30, hits give low values): 1.03
- normalized growth (locus YGL240W, strain doc1, hits give low values): 0.944
- normalized growth (locus YGL248W, strain PDE1, hits give low values): 0.962
- normalized growth (locus YGL253W, strain hxk2, hits give low values): 0.951
- normalized growth (locus YGR135W, strain pre9, hits give low values): 1.02
- normalized growth (locus YGR252W, strain gcn5, hits give low values): 0.874
- normalized growth (locus YHR013C, strain ard1, hits give low values): 1.01
- normalized growth (locus YHR027C, strain rpn1, hits give low values): 1
- normalized growth (locus YHR030C, strain SLT2, hits give low values): 1.01 and 0.986
- normalized growth (locus YHR079C, strain IRE1 (second series), hits give low values): 0.992
- normalized growth (locus YHR079C, strain IRE1, hits give low values): 0.989
- normalized growth (locus YHR094C, strain hxt1, hits give low values): 0.999
- normalized growth (locus YHR129C, strain ARP1, hits give low values): 1.01
- normalized growth (locus YHR142W, strain chs7, hits give low values): 0.949
- normalized growth (locus YHR200W, strain rpn10, hits give low values): 0.984
- normalized growth (locus YIL066C, strain RNR3, hits give low values): 0.982
- normalized growth (locus YIL073C, strain SPO22, hits give low values): 0.94
- normalized growth (locus YIL125W, strain kgd1, hits give low values): 0.986
- normalized growth (locus YIR030C, strain dcg1, hits give low values): 1.02
- normalized growth (locus YJL092W, strain hpr5, hits give low values): 1.02
- normalized growth (locus YJL095W, strain BCK1 (second series), hits give low values): 1.01
- normalized growth (locus YJL095W, strain BCK1, hits give low values): 0.919 and 0.992
- normalized growth (locus YJL115W, strain asf1, hits give low values): 1.02
- normalized growth (locus YJL129C, strain trk1, hits give low values): 1.03
- normalized growth (locus YJL134W, strain LCB3, hits give low values): 0.992
- normalized growth (locus YJL154C, strain vps35, hits give low values): 1.02
- normalized growth (locus YJL164C, strain tpk1, hits give low values): 0.957
- normalized growth (locus YJL166W, strain qcr8, hits give low values): 0.987
- normalized growth (locus YJL168C, strain set2, hits give low values): 1
- normalized growth (locus YJL187C, strain SWE1 (second series), hits give low values): 0.969
- normalized growth (locus YJL187C, strain SWE1, hits give low values): 1.01
- normalized growth (locus YJR043C, strain POL32, hits give low values): 0.937
